Measured values taken from the supplement of paper PMC6555819.

Tests used:
Assay in all cases: PBM binding z-score (relative to random genomic background probes); higher = stronger binding; sequences stand for … in GC…GCGATTGACAGCGTAGAATGAAGG
[1] = system: RARb homodimer (NR concentration 270 nM)
Procedure, shortened: (§1)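 Ligand-free nuclear receptor dimers were applied to custom Agilent 4×180K protein-binding microarrays whose double-stranded probes carried direct-repeat seeds, single-nucleotide variants, half-site ablations and random human genomic background sequences in 34-nt variable regions. Incubation lasted 1 h. Binding z-scores were computed against the random background probes from regression-normalized fluorescence.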

[2] = system: RARg:RXRa (NR concentration 270 nM, RXRa partner concentration 90 nM)
Procedure, shortened: as §1

[3] = system: RARg homodimer (NR concentration 270 nM)
Procedure, shortened: as §1

[4] = system: RXRa DBDmut IVT, anti-RXR (DBD mutation: RXRa K156A/R161A, NR concentration 90 nM)
Procedure, shortened: as §1

[5] = system: RXRa homodimer (NR concentration 180 nM)
Procedure, shortened: as §1

[6] = system: THRa:RXRa (NR concentration 90 nM, RXRa partner concentration 90 nM)
Procedure, shortened: as §1

[7] = system: THRa homodimer (NR concentration 90 nM)
Procedure, shortened: as §1

[8] = system: VDR homodimer (NR concentration 270 nM)
Procedure, shortened: as §1

Sequence | PBM binding z-score [1] | PBM binding z-score [2] | PBM binding z-score [3] | PBM binding z-score [4] | PBM binding z-score [5] | PBM binding z-score [6] | PBM binding z-score [7] | PBM binding z-score [8]
TGTCAAAGTTTAAAGGTAACGTAAGTATCCACAC | 1.36 | 2.26 | 1.75 | 1.11 | 2.1 | 1.99 | -0.137 | 0.446
TCTAGTTGGTCACGGAGGTCACACCCGACGGGTA | 3.93 | 4.53 | 4.61 | 0.865 | 4.68 | 3.44 | 2.28 | 3.22
CCAGACAGGTGAGAAGGTAAGTCAGCCTCGATTA | 0.641 | 0.215 | 0.357 | 0.0817 | 0.216 | 0.3 | 0.145 | -0.136
TCTAGTTGGTCACGGAGGTCAGACACGACGGGTA | 3.9 | 3.72 | 3.75 | 1 | 3.4 | 2.79 | 1.39 | 1.56
CCTAGTAGGTCAGGAGGTCACACACCGGATATGA | 5.24 | 7.25 | 6.37 | 1.03 | 7.18 | 3.91 | 2.34 | 3.13
CCGACTGGGGCAGGGTTACCATAACGCACAGCCA | 1 | 0.693 | 0.718 | -1.08 | 1.06 | 0.632 | -0.0778 | -0.615
CGTCCAAGTTCAGAGAGGTCAGTGAATGCCGAGT | 4.58 | 4.46 | 5 | 4.24 | 3.48 | 3.14 | 1.43 | 7.06
ATCGAAAGGTCGTGAGTTGAGTATACAGAAAGGC | 2.4 | 4.08 | 3.7 | 1.49 | 4.88 | 2.32 | 0.26 | 1.49
AGAACGAGGGCACGCTGCGTTGATAGCAGAGTAG | 1.06 | 1.55 | 2.21 | 1.81 | 1.3 | 1.71 | -0.00562 | 0.888
ATCTCTAGGTAACAAGTTAAGTGAAAGAGAGGAC | 0.585 | 0.726 | 0.704 | -0.00477 | 0.663 | 1.29 | 0.846 | 0.307
TAGCCTAGGTCACTGGGCCAGTATAGTACGCATC | 3.06 | 3.92 | 4.68 | 0.296 | 2.8 | 2.92 | 0.878 | 0.192
CGTCAAAGTTCAAGGTAGCGTAACAGAAAGCAGC | 3.9 | 5.41 | 6.34 | 4.38 | 4.84 | 2.19 | 0.191 | 3.11
TCTGCTAGGTCAACGATTGTCAGCTAATCTGCTA | 3.06 | 3.75 | 4.64 | 1.16 | 2.41 | 2.77 | 0.845 | -0.274
TCATATAGGTAAATGCTAGTTGAAAGTCCGATCT | -0.114 | 0.306 | 0.163 | 1.59 | 0.682 | 0.27 | -0.299 | 0.45
CCTCGGAGGGCAACAGGAGGTCAGAGCTGCCAGA | 3.73 | 5.71 | 4.23 | 0.315 | 3.16 | 3.26 | 0.313 | 1.22
TCTGCTAGGTCAATGATGGTCAGCTAATCTGCTA | 2.75 | 3.45 | 4.62 | 1.11 | 1.89 | 2.59 | 0.321 | -0.294
ATACCAAGGTGATCTTGAGGTCGTTGATACTAAC | 1.9 | 2.62 | 1.12 | 1.19 | 2.04 | 3.66 | 2.9 | 3.21
GCTAGGAGGCCATTTGGGTCACTCAATGACGGGC | 2.18 | 1.5 | 2.23 | 0.724 | 0.924 | 2.33 | 0.78 | 1.29
GCTAGTCGGTCAGTAAAAGGTCACACACCGGTCG | 5.59 | 6.16 | 6.16 | 0.548 | 5.55 | 3.62 | 1.73 | 1.85
TCTTGTAGATCAGCAGGTAAAGAAAGCTGGCCAA | -0.48 | -0.342 | -0.709 | 0.623 | 0.124 | -0.108 | -0.515 | -0.431
AGAATGAGGTTTTACGTAGATCAGGGAAGAAAGT | -0.169 | -0.132 | 0.114 | 0.185 | -0.108 | 0.3 | 0.0915 | 0.172
TAGCCTAGGTCAGATCGGGCAAGTATACGCTATA | 2.01 | 2.85 | 3.43 | -0.344 | 1.29 | 2.98 | -0.283 | -0.339
CGAACTAGGTCAGAACAGGACCGTGAAGGATGAT | 1.66 | 2.43 | 3.01 | 0.494 | 1.17 | 1.56 | -0.264 | -0.342
TGTCAAAGTTCAAAGGCAACGTAAGTATCCACAC | 3.66 | 5.59 | 5.84 | 4.29 | 5.06 | 2.12 | -0.708 | 4.02
GCGACTGGGGCATCAGCAGGTTACGATAACTTAA | 0.928 | 0.837 | 0.545 | -0.13 | 0.313 | 0.816 | -0.273 | -0.435
AATATAGGGTCATCGTAGGCCAGAGTACGCACAG | 3.83 | 5.9 | 5.5 | 3.83 | 6.83 | 4.67 | 2.3 | 3.76
GCCACTGGGGCATCAGCAGGTTACCATAACTTAA | 0.865 | 0.714 | 0.439 | -0.45 | 0.212 | 0.803 | -0.0926 | -0.602
TCATATAGGTAAATGGTAGGTGAAAGTCCGATCT | 0.917 | 0.69 | 0.384 | 1.84 | 0.945 | 0.858 | 0.785 | 1.1
ACTAGCAGGCCAGGTTTGGGTCACTCAAACAAAG | 1.92 | 1.47 | 0.836 | -0.798 | 0.628 | 2.11 | 0.999 | -0.155
